# Shown is part of a subset that was picked to be rich in the strongest signals.
# B1: PX9937D-bvu-500-26-500 (Bacteroides vulgatus) (protein)
# chain: DPVSDITDLNYWKTPEQFDSFVFGLHSRFRSHSWNMFLLGEARSDVFGGIPFGGEATQGMERFPYNTLNAENPGISGFGDLYQNINQMNLFISRTLHTDVLTESARNYYLGQVYGLRAYYMYQLYRSWGDVVFTEEPSLGFEVGKLAKAATPAAEIFEQVKKDIESSLSYFGSDYTIKEKKSLWSKAATLMLKADVYLWSAHRDGGEGDARTAKNALVDIQNNISRSNLDLMDTYQGVFAYDNKGNKEIIFTIHNELFEYNLWNGNNDLFPQADYLGKFYNADGTLINTSVENNFGIMRLMVKLENFKKFLPGDTRRDVTLKDVYNKVENGKLELVGVYPHKYWGVMNGSTRVRCDDYPIYRYSDLLLMLAEAKVLLGEDPATEINRVRRRAFGDAYDASTVGFPNQEVDKRPADAVLQERLFEFMLEGKRWYDLRRFGDSYVLDYTPAEPARLLWPINQGALTNNPLLKQTVGY
# What was measured:
# Assay in all cases: glycan array binding signal (z-score within array); higher = stronger binding
# Conditions in all cases: glycan notation: IUPAC condensed, linker removed
# Fuc(a1-2)Gal(b1-3)GlcNAc = biological target: Fuc(a1-2)Gal(b1-3)GlcNAc
# Outline: (§1)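 Negative Z-scores can be read as non-binding. The Z-score is calculated within each array and then averaged across arrays of one protein sequence at different concentrations or buffers and across linkers. Arrays, 3228 in all, were curated from the Consortium for Functional Glycomics database and kept only where the protein sequence was available.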
# [1] = biological target: Fuc(a1-2)Gal(b1-3)GlcNAc(b1-3)Gal(b1-4)Glc
# Outline: as §1
# Fuc(a1-2)Gal(b1-4)Glc = biological target: Fuc(a1-2)Gal(b1-4)Glc
# Outline: as §1
# [2] = biological target: Fuc(a1-2)Gal(b1-4)GlcNAc(b1-2)Man(a1-3)[Fuc(a1-2)Gal(b1-4)GlcNAc(b1-2)Man(a1-6)]Man(b1-4)GlcNAc(b1-4)[Fuc(a1-6)]GlcNAc
# Outline: as §1
# [3] = biological target: Fuc(a1-2)Gal(b1-4)GlcNAc(b1-2)[Fuc(a1-2)Gal(b1-4)GlcNAc(b1-4)]Man(a1-3)[Fuc(a1-2)Gal(b1-4)GlcNAc(b1-2)Man(a1-6)]Man(b1-4)GlcNAc(b1-4)GlcNAc
# Outline: as §1
# [4] = biological target: Fuc(a1-2)Gal(b1-4)GlcNAc(b1-3)[Fuc(a1-3)[Gal(b1-4)]GlcNAc(b1-6)]Gal(b1-4)Glc
# Outline: as §1
# [5] = biological target: Fuc(a1-2)Gal(b1-4)[Fuc(a1-3)]GlcNAc(b1-2)Man(a1-3)[Fuc(a1-2)Gal(b1-4)[Fuc(a1-3)]GlcNAc(b1-2)Man(a1-6)]Man(b1-4)GlcNAc(b1-4)[Fuc(a1-6)]GlcNAc
# Outline: as §1
# [6] = biological target: Fuc(a1-2)[Gal(a1-3)]Gal(b1-3)GlcNAc(b1-3)GalNAc
# Outline: as §1
# [7] = biological target: Fuc(a1-2)[Gal(a1-3)]Gal(b1-4)[Fuc(a1-3)]GlcNAc
# Outline: as §1
# [8] = biological target: Fuc(a1-2)[GalNAc(a1-4)]Gal(b1-4)GlcNAc
# Outline: as §1
# [9] = biological target: Fuc(a1-3)[Gal(b1-4)]GlcNAc(b1-2)Man(a1-3)[Fuc(a1-3)[Gal(b1-4)]GlcNAc(b1-2)Man(a1-6)]Man(b1-4)GlcNAc(b1-4)GlcNAc
# Outline: as §1
# [10] = biological target: Fuc(a1-3)[Gal(b1-4)]GlcNAc(b1-3)GalNAc
# Outline: as §1
# [11] = biological target: Fuc(a1-3)[Gal3S(b1-4)]GlcNAc6S
# Outline: as §1
# [12] = biological target: Gal(a1-3)Gal(b1-3)GlcNAc(b1-2)Man
# Outline: as §1
# [13] = biological target: Gal(a1-3)Gal(b1-4)GlcNAc(b1-3)GalNAc
# Outline: as §1
# [14] = biological target: Gal(a1-3)[Gal(a1-4)]Gal(b1-4)GlcNAc
# Outline: as §1
# [15] = biological target: Gal(a1-4)Gal(b1-4)GlcNAc(b1-2)Man(a1-3)[Gal(a1-4)Gal(b1-4)GlcNAc(b1-2)Man(a1-6)]Man(b1-4)GlcNAc(b1-4)GlcNAc
# Outline: as §1
# Gal(b1-3)Gal(b1-4)GlcNAc = biological target: Gal(b1-3)Gal(b1-4)GlcNAc
# Outline: as §1
# [16] = biological target: Gal(b1-3)GlcNAc(b1-2)Man(a1-3)[Gal(b1-3)GlcNAc(b1-2)Man(a1-6)]Man(b1-4)GlcNAc(b1-4)GlcNAc
# Outline: as §1
# [17] = biological target: Gal(b1-3)[Fuc(a1-4)]GlcNAc(b1-3)Gal(b1-4)[Fuc(a1-3)]GlcNAc
# Outline: as §1
# [18] = biological target: Gal(b1-4)GalNAc(b1-3)[Fuc(a1-2)]Gal(b1-4)GlcNAc
# Outline: as §1
# [19] = biological target: Gal(b1-4)GlcNAc(b1-2)[Gal(b1-4)GlcNAc(b1-6)]Man(a1-6)[GlcNAc(b1-4)][Gal(b1-4)GlcNAc(b1-2)[Gal(b1-4)GlcNAc(b1-4)]Man(a1-3)]Man(b1-4)GlcNAc(b1-4)[Fuc(a1-6)]GlcNAc
# Outline: as §1
# [20] = biological target: Gal(b1-4)GlcNAc(b1-3)Gal(b1-4)GlcNAc(b1-3)Gal(b1-4)GlcNAc(b1-3)Gal(b1-4)GlcNAc(b1-3)Gal(b1-4)GlcNAc(b1-3)Gal(b1-4)GlcNAc(b1-2)Man(a1-3)[Gal(b1-4)GlcNAc(b1-3)Gal(b1-4)GlcNAc(b1-3)Gal(b1-4)GlcNAc(b1-3)Gal(b1-4)GlcNAc(b1-3)Gal(b1-4)GlcNAc(b1-3)Gal(b1-4)GlcNAc(b1-2)Man(a1-6)]Man(b1-4)GlcNAc(b1-4)GlcNAc
# Outline: as §1
# [21] = biological target: Gal3S(b1-4)[Fuc(a1-3)]Glc6S
# Outline: as §1
# Gal3S6S(b1-4)GlcNAc6S = biological target: Gal3S6S(b1-4)GlcNAc6S
# Outline: as §1
# Gal6S(b1-3)GlcNAc = biological target: Gal6S(b1-3)GlcNAc
# Outline: as §1
# GalNAc(b1-3)GalNAc = biological target: GalNAc(b1-3)GalNAc
# Outline: as §1
binder,measurement,setting,value
B1,glycan array binding signal (z-score),Fuc(a1-2)Gal(b1-3)GlcNAc,-0.32
same,glycan array binding signal (z-score),[1],-0.541
same,glycan array binding signal (z-score),Fuc(a1-2)Gal(b1-4)Glc,-0.401
same,glycan array binding signal (z-score),[2],2.63
same,glycan array binding signal (z-score),[3],0.277
same,glycan array binding signal (z-score),[4],-0.243
same,glycan array binding signal (z-score),[5],5.16
same,glycan array binding signal (z-score),[6],-0.226
same,glycan array binding signal (z-score),[7],-0.096
same,glycan array binding signal (z-score),[8],1.69
same,glycan array binding signal (z-score),[9],6.27
same,glycan array binding signal (z-score),[10],-0.063
same,glycan array binding signal (z-score),[11],0.002
same,glycan array binding signal (z-score),[12],4.49
same,glycan array binding signal (z-score),[13],-0.404
same,glycan array binding signal (z-score),[14],2.38
same,glycan array binding signal (z-score),[15],9.96
same,glycan array binding signal (z-score),Gal(b1-3)Gal(b1-4)GlcNAc,-0.412
same,glycan array binding signal (z-score),[16],4.38
same,glycan array binding signal (z-score),[17],-0.383
same,glycan array binding signal (z-score),[18],-0.3
same,glycan array binding signal (z-score),[19],5.5
same,glycan array binding signal (z-score),[20],2.58
same,glycan array binding signal (z-score),[21],0.78
same,glycan array binding signal (z-score),Gal3S6S(b1-4)GlcNAc6S,0.182
same,glycan array binding signal (z-score),Gal6S(b1-3)GlcNAc,1.2
same,glycan array binding signal (z-score),GalNAc(b1-3)GalNAc,-0.663

# From the supplement of paper PMC8728848
